Screens from PubChem BioAssay.
A selection: hits, their analogues and other compounds. The true share with any hit is near 2%.
EP2 antag = human EP2 receptor antagonists, primary screen, TR-FRET cAMP, C6 glioma cells; Prostaglandin E2 receptor EP2 subtype (Homo sapiens), P43116; C6 glioma cells expressing human EP2; cells stimulated with saturating PGE2; inhibition, % at 25 µM; 260,000 tested, 0.52% active;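 active = percent inhibition above 40 after rounding to a whole number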;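 note: rat C6 glioma host cells with rolipram phosphodiesterase inhibitor present; the protocol text gives 20 µM as final concentration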
Target sequence (P43116 whole entry, looked up): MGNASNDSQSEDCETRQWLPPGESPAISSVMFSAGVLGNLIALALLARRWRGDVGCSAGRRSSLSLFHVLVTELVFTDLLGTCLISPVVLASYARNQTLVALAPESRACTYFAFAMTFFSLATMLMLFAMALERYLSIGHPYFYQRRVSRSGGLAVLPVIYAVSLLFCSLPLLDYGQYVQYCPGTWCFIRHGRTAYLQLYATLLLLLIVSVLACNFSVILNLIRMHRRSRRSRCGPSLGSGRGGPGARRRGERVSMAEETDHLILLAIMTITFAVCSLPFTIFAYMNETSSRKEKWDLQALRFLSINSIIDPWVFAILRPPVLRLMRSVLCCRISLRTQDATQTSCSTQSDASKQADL
CHT PAM = CHT positive allosteric modulators, primary screen, cell-based, membrane potential dye, choline EC20. High affinity choline transporter 1 (Homo sapiens), Q9GZV3. CHT-expressing cells; active compounds read high; LV-AA mutant CHT in HEK293 cells. B-score at 10 µM. 310,000 tested, 0.49% active. AID 488977, 2010;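 active = initial fluorescence not abnormally high and integrated response B-score, plate-corrected, over 3 SD above library mean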
EP2 modulator = EP2 receptor modulators, cAMP readout, primary screen, cell-based, HTRF cAMP, PGE2 stimulation | induction, % at 25 µM | EP2-expressing cells, cAMP HTRF FRET, PGE2 co-stimulation | AID 940, 2007 | 260,000 tested, 0.83% active | Prostaglandin E2 receptor EP2 subtype (Homo sapiens), P43116;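 active = compounds whose cAMP rise, as percent of the full-agonist control response, exceeds 60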;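 note: rat C6 glioma line stably carrying human EP2 under a CMV promoter; the protocol text gives 20 µM as final concentration; 100% = response of wells given 1 µM PGE2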
CHT block = inhibitors of human choline transporter CHT; AID 488975, 2010; High affinity choline transporter 1 (Homo sapiens), Q9GZV3; B-score at 10 µM; CHT-expressing cells, membrane potential dye, choline response; active compounds read low; 310,000 tested, 0.86% active;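 active = B-score over 3 SD under the library average, and starting fluorescence ratio not unusually high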;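 note: choline stimulus applied at its EC90 after an EC20 pre-addition; B-score computed on integrated fluorescence ratio after choline addition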
CHT activ conf = CHT activators, confirmation, cell-based, membrane potential dye, duplicate; shares compounds with CHT PAM; AID 504833, 2011; CHT-expressing cells, membrane potential dye fluorescence (FDSS); % of choline EC20–EC90 response window; HEK293 expressing CHT LV-AA mutant; choline added at its EC20; activation, % at 10 µM; 2,500 tested, 91% active;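 active = primary screen active, with duplicate mean activation above negative control mean plus 3 SD, cut at about 11% in these data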
HEK293 MP dye = membrane potential response in parental HEK293 cells, counter-screen for CHT activator project, cell-based, membrane potential dye. shares compounds with CHT PAM. membrane potential dye fluorescence (FDSS); measured after EC20 choline addition. ratio readout change at 10 µM, hits read low. 2,500 tested, 62% active. AID 623908, 2012;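 active = duplicate-averaged ratio beyond 3 SD from buffer wells, up or down, though filed actives are nearly all decreases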
An asterisk follows results filed as active; i = inactive; x = no result given; ! = not active in a repeat.

SMILES	EP2 antag	CHT PAM	EP2 modulator	CHT block	CHT activ conf	HEK293 MP dye
CC1CN(c2nc3c(c(=O)[nH]2)CCN(Cc2ccc(OC(F)(F)F)cc2)C3)CC(C)O1 (stereo unspecified)	9	x	-11	x	x	x
Cc1cc(NC(=O)Cn2nnc3ccccc3c2=O)ccc1NC(=O)C1CCCCC1	9	x	5	x	x	x
COc1ccc(N2CCN(C(=O)COC(=O)c3ccccc3OCc3ccc(F)cc3)CC2)cc1	x	6.8*	x	i	20*	i
Cc1nc2c3cc(Cl)ccc3n(CCN3CCOCC3)c2s1	6	i	-8	i	15*	i
CCn1cc(C(=O)O)c(=O)c2cc(F)c(N3CCNCC3)cc21	16	14*	12	i	39*	-42*
CC1=Nc2ccc(C)c3nc(C)cc(c23)N1c1ccc(C)cc1	11	8.5*	25	i	42*	-60*
COc1ccccc1CN(Cc1cc2c(C)ccc(C)c2[nH]c1=O)Cc1nnnn1Cc1ccco1	18	6.4*	0	i	17*	i
CSc1ccc(CN(C)CC(=O)NC(C)c2ccccc2)cc1 (stereo unspecified)	14	i	-14	i	x	x
COc1cc(Nc2c3c(nc4ccccc24)CCCC3)cc(OC)c1OC	2	i	-2	i	45*	-49*
CCOC(=O)Nc1cccnc1Sc1ccc(Cl)cc1	x	i	x	i	x	x
O=C(CSc1nc2ccccc2c(=O)n1-c1ccc(Cl)cc1)N/N=C/C=C/c1ccccc1[N+](=O)[O-]	3	7.7*	-7	i	13*	i
C1CCc2nnc(-c3nnc4n3CCCCC4)n2CC1	-4	i	10	i	x	x
CCCCNC(=S)Nc1ccc2nc(N3CCN(CC)CC3)cc(C)c2c1	x	i	x	i	x	x
CC1CCN(C(=O)C2CCCN(S(=O)(=O)c3ccc(Cl)cc3)C2)CC1 (stereo unspecified)	5	x	-6	x	x	x
Cc1ccc(C)c(CN2C(=O)CSc3ccc(C(=O)NCC(C)CN4CCC(C)CC4)cc32)c1 (stereo unspecified)	x	6.8*	x	i	40*	-34*
COc1ccc(N2CCN(C(CNC(=O)COc3ccccc3)c3ccco3)CC2)cc1 (stereo unspecified)	x	7.1*	x	i	11*	i
O=C(Nc1ccccc1Oc1cccnc1)C1CCCN(Cc2ccccc2O)C1 (stereo unspecified)	x	i	x	i	x	x
CCN(CC)CCNC(=O)c1cc2c(=O)n(C)c3ccccc3c2n1C	8	i	0	i	x	x
COc1cc2c(cc1OC)C(c1cccc(Br)c1)NC(=O)C2 (stereo unspecified)	x	i	x	i	x	x
CCc1ccc2[nH]c(=O)c(CN(CCCN(C)C)C(=O)Nc3ccc(Cl)cc3)cc2c1	15	x	-95	x	x	x
CC(C)(C)C1CCc2onc(C(=O)Nc3cccc(O)c3)c2C1 (stereo unspecified)	25	i	43	i	x	x
Nc1ccc(Br)c[n+]1Cc1cccc2cccnc12	5	i	-21	i	34*	-46*
COc1ccc(C)cc1NC(=O)CNc1ccccc1CN(C)C1CCCCC1	3	6.4*	50	i	22*	i
Cc1ccc(Cn2c(SCCN3CCCCC3)nc3c2c(=O)[nH]c(=O)n3C)cc1	7	6.5*	5	i	53*	-50*
COc1ccc(C2(NC(=O)c3cccc(N4CCCCS4(=O)=O)c3)CCCC2)cc1	9	x	-13	x	x	x
SMILES	EP2 antag	CHT PAM	EP2 modulator	CHT block	CHT activ conf	HEK293 MP dye
CC(NC(=O)Cn1c(NCCO)nc2ccccc21)C1CC2CCC1C2 (stereo unspecified)	7	i	-6	i	38*	i
CN(C)CCNC(=O)c1cc2c(=O)n(C)c3ccccc3c2n1C	6	i	9	i	42*	-33*
CCCCN(CC)C(=S)Nc1ccc2nc(N3CCN(C)CC3)cc(C)c2c1	3	i	-16	i	26*	-26*
O=C(Nc1nc2c(Cl)c(Cl)ccc2s1)c1ccc([N+](=O)[O-])o1	19	x	-131	x	x	x
CCCc1[nH]n(-c2ccc([N+](=O)[O-])cc2)c(=O)c1C=NCCCn1ccnc1	10	i	-29	i	37*	-48*
Cc1c(C)c2ccc(OC(C)C(=O)NCCCn3ccnc3)c(C)c2oc1=O (stereo unspecified)	x	i	x	i	62*	-36*
COc1ccc(C(=O)C(CCC(CNC(C)(C)C)C(=O)c2ccc(OC)cc2)CNC(C)(C)C)cc1 (stereo unspecified)	3	6.6*	-2	i	28*	i
Cc1cc2c(s1)c1cn[nH]c(=O)c1n2Cc1ccc(F)cc1	x	x	-20	x	x	x
O=C(c1ccc(CS(=O)c2ccccc2Cl)o1)N1CCN(c2ccccc2)CC1 (stereo unspecified)	x	6.4*	x	i	17*	i
Cc1cc2cc(CN(CCO)C(=S)NCCCN(C)C)c(=O)[nH]c2cc1C	23	x	-20	x	x	x
CC[n+]1cc(-c2ccccc2)nc(N2CCOCC2)n1	25	i	1	i	41*	-39*
O=C(NCc1ccccc1)c1ccc(=O)[nH]n1	7	i	14	i	x	x
Cc1ccn2cc(CCNS(=O)(=O)c3ccc4c(c3)OCCO4)nc2c1	9	i	-6	i	25*	i
CCOc1ccc(-c2nnc3ccc(SCc4ccc(C(=O)OC)o4)nn23)cc1	7	i	-37	i	x	x
O=C(N/N=C/c1cccs1)c1cc(-c2ccncc2)nc2ccccc12	7	i	2	i	44*	i
Cc1nn2c(N(C)CCO)c3c(nc2c1-c1cccs1)CCC3	x	x	-24	x	x	x
CCCC(CCC)C(=O)Nc1ccc2c(c1)N(C(=O)CCN1CCN(C)CC1)c1ccccc1CC2	8	6.8*	-26	i	19*	i
Nn1cnc2sc3c(c2c1=O)CCC3	7	i	21	i	x	x
Cc1sc(-n2c(C)ccc2C)c(C#N)c1C	4	i	56	i	x	x
C=CCc1cc(CN(C)CC2CCN(C)C2)cc(OC)c1O (stereo unspecified)	3	x	0	x	x	x
Cc1cc(NCCOCCO)n2c(nc3ccccc32)c1C#N	x	i	x	i	51*	-59*
Cc1cc(C)n2nc(C(=O)N/N=C/c3ccc(Cl)cc3)nc2n1	2	i	-19	i	x	x
COc1ccc(-c2c[n+]3c(n2-c2ccc(C)cc2)CCCCC3)cc1	3	12*	-19	i	13*	i
CSc1cccc(NC(=O)CN(C2CCCCC2)S(C)(=O)=O)c1	16	8.9*	-11	i	42*	i
CCc1c(C)c(C#N)c2nc3ccccc3n2c1NC	x	i	x	i	x	x
CCN1CCN(c2cc(C)c3cc(NC(=S)NCCN(C)C)ccc3n2)CC1	x	i	x	i	x	x
